“And” between values parts separate entries of the source, which are not always exact repeats. Identical values can stand only once. Inconclusive results are not listed. Unmarked numbers belong to inactive results. The source made the active and inactive calls. Calls follow the shape of the dose curve; as a rule, active = well fitted cell-killing curve with a large enough effect; inconclusive = small, poorly fitted or top-dose-only effect, or effect the other way; inactive = no such curve, though single readings can be large or run the other way.
Potency is read from the fitted curve at half-maximal effect.

The nature of the assay: Viability qHTS for spleen associated tyrosine kinase inhibitor (SYKi) naive MV4-11 cells (AID 1963823). Also: nearly all actives have a fitted effect of over 40% in size. Conditions: MV4-11 AML viability, CellTiter-Glo luminescence, 72 h; series mostly up to 45 µM; viability (% of control): at the top concentration. Summed up:
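Seeding of 500 SYKi-naive MV4-11 cells per well onto pre-dispensed compounds preceded a 72 hr incubation at 37 C. Luminescent CellTiter-Glo signal, read after 10 min at room temperature, reflected viable cells.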
For orientation: qHTS replaces the single test concentration by a dilution series.
Take `C=C1CC[C@@H]2[C@](C)(CO[C@@H]3O[C@H](CO)[C@@H](O)[C@H](O)[C@H]3O)[C@H](O)CC[C@@]2(C)[C@@H]1C/C=C1/C(=O)OC[C@H]1O`: the “viability (% of control)” value was 59% [at 17.3 µM]. Same read-out and setting: in the case of `C/C=C/C=C/C(O)=C1/C(=O)[C@]2(C)C(=O)[C@@](C)(O)[C@H]1[C@H]([C@@]1(C)OC(=O)C(C)=C1O)[C@H]2C(=O)CC/C=C/C` it was 74.5% [at 17.3 µM].

As for `C[C@@H](c1ccccc1)N(C(N)=NC#N)c1cccc2ncccc12`, the “viability (% of control)” value was 69.5%. On the same count and under the same terms, in the case of `c1ccc2c(Nc3nnc(-c4ccncc4)s3)cccc2c1` it was 59.5%.

As to `COC(=O)C1=CO[C@@H](O[C@@H]2O[C@H](CO)[C@@H](O)[C@H](O)[C@H]2O)C2C1CC(O)C2C` (stereo not given in full), the “viability (% of control)” value was 84.1%.

Turning to `COc1ccc(NC(=O)C2C[C@H](C)CC[C@H]2C(C)C)cc1` (stereo not given in full), the “viability (% of control)” value is 55%. As for `OC[C@H]1O[C@@H](OCCc2ccccc2)[C@H](O[C@@H]2OC[C@@H](O)[C@H](O)[C@H]2O)[C@@H](O)[C@@H]1O`, the “viability (% of control)” value is 74.6% [at 17.3 µM]. For `COc1ccc(-n2c(SCC#N)nc3sc4c(c3c2=O)CCCC4)cc1`, the “viability (% of control)” value was 84%.

For the compound `C/C=C(/C)C(=O)OC1C(OC(C)=O)C23C(O)OC4(CCC5C6(C)CCC(OC7OC(C(=O)O)C(O)C(OC8OC(CO)C(O)C(O)C8OC8OC(C)C(O)C(O)C8OC8OCC(O)C(O)C8O)C7OC7OC(CO)C(O)C(O)C7O)C(C)(C)C6CCC5(C)C4(C)CC2OC(C)=O)C3CC1(C)C` (stereo not given), the viability (% of control) is 43.2% [at 9.25 µM]. Turning to `COC(=O)C1=CO[C@@H](O[C@@H]2O[C@H](CO)[C@@H](O)[C@H](O)[C@H]2O)[C@H]2[C@@H]1[C@H](O)[C@H](O)[C@]2(C)O`, the “viability (% of control)” value was 73.8% [at 17.3 µM]. As for `CCOc1ccc(C(Nc2ccccn2)c2ccc3ccc(C)nc3c2O)cc1C` (stereo not given), the Potency is 23.1 µM (active).

As for `C=C1CC[C@@]2(OC1)O[C@H]1CC3C4CC=C5C[C@@H](O[C@@H]6O[C@@H](C)[C@H](O)[C@@H](O)[C@H]6O)C[C@@H](O[C@@H]6O[C@H](C)[C@H](O)[C@H](O)[C@H]6O[C@@H]6O[C@@H](C)[C@H](O)[C@@H](O)[C@H]6O)[C@]5(C)C4CC[C@]3(C)[C@H]1[C@@H]2C` (stereo not given in full), the viability (% of control) was 70.4% [at 9.25 µM]. With `CC(=O)O[C@H]1CC2C(COC(=O)CC(C)C)=CO[C@@H](OC(=O)CC(C)C)C2[C@]12CO2` (stereo not given in full), the Potency was 1.42 µM (active). In the case of `O=C(NNc1nc2cc(F)ccc2n2cccc12)c1cnccn1`, the Potency was 0.82 µM (active). With `O=c1c2ccccc2nc2n1CCC2O` (stereo not given), the “viability (% of control)” value was 82.6% [at 91.9 µM]. With `O=C1NCCSc2c1sc1ccc(O)cc21`, the Potency is 2.59 µM (active). As for `CC(C)C1NC(=O)C(CC2(O)c3ccccc3N3C(=O)C(Cc4ccccc4)NC32)NC1=O` (stereo not given), the “viability (% of control)” value is 70.2% [at 17.3 µM]. Still for that read-out and setting: in the case of `C/C(=C\CC[C@@H](C)[C@H]1CC(O)[C@@]2(C)C3CC[C@H]4C(C)(C)[C@@H](OC5OCC(O)C(O)C5OC5OC(CO)C(O)C(O)C5O)CC[C@@]45C[C@@]35CC(O)[C@]12C)C(=O)O` (stereo not given in full) it was 56% [at 17.3 µM]; in that of `CSc1ccc(C(=O)N[C@@H]2CCCC[C@@H]2NC(=O)CNC(=O)c2cc(C(F)(F)F)ccc2NC(=O)NC(C)C)cc1`, 50.2%.

As for `CN(CCOc1ccc(C[C@H](Nc2ccccc2C(=O)c2ccccc2)C(=O)O)cc1)c1ccccn1`, the “viability (% of control)” value is 49.8%. For `CC(=O)OC1CC(C)(C(=O)O)CC2C3=CC(=O)C4C5(C)CCC(OC6OC(C(=O)O)C(O)C(O)C6OC6OC(C(=O)O)C(O)C(O)C6O)C(C)(C)C5CCC4(C)C3(C)CCC12C` (stereo not given), the viability (% of control) was 70.5% [at 9.25 µM].

Consider `CC1CC(=O)C2C(O)(C1)CC(O)C13OC1c1c(O)cccc1C(=O)C23O` (stereo not given), for which the Potency is 14.3 µM (active). With `O=C(NCc1cccc(O)c1)c1cc2cc(F)ccc2[nH]1`, the Potency is 16.4 µM (active). For the compound `CO[C@H]1/C=C/O[C@@]2(C)Oc3c(C)c(O)c4c(O)c(c(/C=N\N5CCN(C6CCCC6)CC5)c(O)c4c3C2=O)NC(=O)/C(C)=C\C=C\[C@H](C)[C@H](O)[C@@H](C)[C@@H](O)[C@@H](C)[C@H](OC(C)=O)[C@@H]1C`, the Potency was 18.6 µM (active). Take `Cc1ccc(NC(=O)c2ccc(CN3CCNCC3)cc2)cc1Nc1nccc(-c2cccnc2)n1`: the Potency was 9.2 µM (active) and 16.6 µM (active). As for `CCn1c(=O)c2cc(C(N)=O)c(N)nc2n(C2CC2)c1=O`, the “viability (% of control)” value is 77.1%. For the compound `C=C1CC[C@H]2[C@@](C)(CCC(O)[C@@]2(C)CO)[C@@H]1CCC1=CCOC1=O` (stereo not given in full), the “viability (% of control)” value was 34.7%. As to `CN1CCN(Cc2ccc(-c3cnc4[nH]cc(-c5ccc6[nH]ccc6c5)c4c3)cc2)CC1`, the Potency is 0.082 µM (active). On the same count and under the same terms, with `O=C(NC(NC(=S)Nc1ccc(F)c([N+](=O)[O-])c1)C(Cl)(Cl)Cl)C(c1ccccc1)c1ccccc1` (stereo not given) the figure was 3.26 µM (active).

Regarding `CC(=O)NC1CC(=O)C23C(=O)NC(Cc4c[nH]c5ccccc45)C2C(C)=C(C)C(O)C3/C=C/CC(C)/C=C(/C)C(O)C1O` (stereo not given), the “viability (% of control)” value is 67.1% [at 17.3 µM].

With `CC1(C)CC[C@]2(C(=O)O)CC[C@]3(C)C(=CCC4[C@@]5(C)CC[C@H](O[C@@H]6O[C@H](C(=O)O)[C@@H](O)[C@H](O)[C@H]6O)C(C)(CO)C5CC[C@]43C)C2C1` (stereo not given in full), the “viability (% of control)” value was 77.5% [at 17.3 µM]. On to `C=C1CCC2(OC1)OC1CC3C4CC=C5CC(O)CC(O[C@@H]6OC[C@@H](O)[C@H](O)[C@H]6O)C5(C)C4CCC3(C)C1(O)C2C` (stereo not given in full), for which the “viability (% of control)” value is 75.6% [at 17.3 µM].

Consider `COc1ccc(/C=C/C(=O)O[C@@H]2[C@@H](O)[C@@H](O)[C@H](O[C@H]3[C@@H]4C=CO[C@@H](O[C@@H]5O[C@H](CO)[C@@H](O)[C@H](O)[C@H]5O)[C@@H]4[C@@]4(CO)O[C@@H]34)O[C@H]2C)cc1`, for which the “viability (% of control)” value is 71.8% [at 17.3 µM]. For the compound `CC1(C)CCC(C)(C)c2cc([C@@H](O)C(=O)Nc3ccc(C(=O)O)cc3F)ccc21`, the Potency was 4.11 µM (active).

`OC/C=C/C=C/[C@H]1Cc2cc(O)cc(O)c2O1`: the “viability (% of control)” value is 79.6%. Turning to `CC[C@@H](O)C[C@@H]1C(C)=C[C@@H]2CCCC[C@@H]2[C@@]1(C)C(=O)O`, the “viability (% of control)” value was 71%.

Take `OC[C@H]1O[C@@H](OCCc2ccc(O)cc2)[C@H](O[C@@H]2OC[C@](O)(CO)[C@H]2O)[C@@H](O)[C@@H]1O`: the “viability (% of control)” value is 85% [at 17.3 µM]. For the compound `CC(C)=C1C[C@@]2(C)C(=CC1=O)CC[C@@H](O)[C@@H]2C`, the “viability (% of control)” value was 68.3%.

For the compound `CC1(C)CCC(C)(C)c2cc3c(cc21)Sc1ccccc1N=C3c1ccc(C(=O)O)cc1`, the “viability (% of control)” value is 63.5%. With `C=CC(C)(O)CC/C=C(/C)COC(=O)C(C)C1CCC(C)(C=C)O1` (stereo not given), the “viability (% of control)” value is 60.9%.
